{
  "source": "the antibiotic and cytotoxicity screens of Wong et al. (2023)",
  "note": "Screen size: about 39,000 compounds; about 3,300 (8.5%) were called active. Many of the other results were omitted from the sample, so actives are more common in it than they were.",
  "data": [
    {"test_system": "HepG2", "assay": "cytotoxicity call (relative viability < 0.9)", "settings": "10 µM", "values": [
      {"smiles": "COc1ccc(NC(=O)Nc2cccc3c2O[C@@H](CN(C)Cc2ccc(-c4ccccc4)cc2)[C@H](C)CN([C@@H](C)CO)C3=O)cc1", "cytotoxicity call": "inactive"},
      {"smiles": "CCS(=O)(=O)N1C[C@]2(CN(C2)S(=O)(=O)c2cn(cn2)C)c2c(n(c3cc(ccc23)OC)C)[C@H]1CO", "cytotoxicity call": "inactive"},
      {"smiles": "CC(C)NC(=O)N(C)C[C@H]1OCCCC[C@H](C)Oc2ccc(NC(=O)Nc3ccc(C(F)(F)F)cc3)cc2C(=O)N([C@H](C)CO)C[C@@H]1C", "cytotoxicity call": "inactive"},
      {"smiles": "C[C@@H]1CCCCO[C@H](CN(C)Cc2ccc3c(c2)OCO3)[C@@H](C)CN([C@@H](C)CO)C(=O)c2cc(NC(=O)Nc3ccc(F)cc3)ccc2O1", "cytotoxicity call": "active"},
      {"smiles": "COc1ccc2[nH]c(=O)[nH]c(=O)c2c1", "cytotoxicity call": "active"},
      {"smiles": "COc1ccc(-c2c(C)oc3ccc(Cl)cc23)cc1", "cytotoxicity call": "active"},
      {"smiles": "C[C@H](CO)N1C[C@H](C)[C@@H](CN(C)Cc2ccc(-c3ccccc3)cc2)Oc2ccc(NC(=O)Nc3ccccc3)cc2CC1=O", "cytotoxicity call": "active"},
      {"smiles": "CCNC(=O)c1cc2c(c(-c3cccc(-c4cccc(F)c4)c3)n1)[C@@H](CCO)N([S@](=O)C(C)(C)C)C2", "cytotoxicity call": "inactive"},
      {"smiles": "C[C@@H]1CCCCO[C@H](CN(C)S(=O)(=O)c2ccccc2)[C@@H](C)CN([C@@H](C)CO)C(=O)c2cc(NC(=O)Nc3ccc(C(F)(F)F)cc3)ccc2O1", "cytotoxicity call": "inactive"},
      {"smiles": "COc1ccc([C@@H]2C/C=C\\C[C@@H](c3cccc(Cl)c3)NC(=O)[C@@H](c3ccccc3)CC(=O)N2)c(OC)c1", "cytotoxicity call": "inactive"},
      {"smiles": "CC(C)NC(=O)Nc1ccc2c(c1)C(=O)N([C@H](C)CO)C[C@@H](C)[C@@H](CN(C)CC1CCCCC1)OCCCC[C@@H](C)O2", "cytotoxicity call": "inactive"},
      {"smiles": "Cc1noc(C)c1NC(=O)N(C)C[C@H]1OCCCC[C@@H](C)Oc2ccc(NC(=O)Nc3ccc(C(F)(F)F)cc3)cc2C(=O)N([C@H](C)CO)C[C@@H]1C", "cytotoxicity call": "inactive"},
      {"smiles": "Cc1cn([C@H]2O[C@@H](CO)[C@H](O)[C@H]2F)c(=O)[nH]c1=O", "cytotoxicity call": "inactive"},
      {"smiles": "COCC(=O)Nc1ccccc1C(=O)O", "cytotoxicity call": "inactive"},
      {"smiles": "COc1ccc(CNS(=O)(=O)N(C)C)cc1", "cytotoxicity call": "inactive"},
      {"smiles": "O=C(O)CCCCCCC(=O)Nc1ccc([C@H]2O[C@@H](CSc3nc(-c4ccccc4)c(-c4ccccc4)o3)C[C@H](c3ccc([N+](=O)[O-])cc3)O2)cc1", "cytotoxicity call": "inactive"},
      {"smiles": "COC(=O)C1=C2CC[C@H](CO)NC(=O)N[C@@H](Cc3ccccc3)C(=O)NCc3cn(nn3)C[C@H](Cc3ccccc3)NC(=O)c3oc(c(C(=O)OC)c3C(=O)OC)CC[C@H](CO)NC(=O)N[C@@H](Cc3ccccc3)C(=O)NCc3cn(nn3)C[C@H](Cc3ccccc3)NC(=O)C(=C1C(=O)OC)O2", "cytotoxicity call": "inactive"},
      {"smiles": "Cn1cnc(CCNC(=O)C[C@H]2CC[C@H]3[C@@H](COC[C@H](O)CN3C(=O)C3CC3)O2)c1", "cytotoxicity call": "inactive"},
      {"smiles": "CS(=O)(=O)[O-].C[n+]1ccccc1C=NO", "cytotoxicity call": "inactive"},
      {"smiles": "C[C@@H]1CCCCO[C@H](CN(C)Cc2ccccc2)[C@H](C)CN([C@H](C)CO)C(=O)c2cc(NC(=O)NC3CCCCC3)ccc2O1", "cytotoxicity call": "inactive"},
      {"smiles": "C[C@H]1CCCCO[C@@H](CN(C)C(=O)Nc2ccc3c(c2)OCO3)[C@@H](C)CN([C@@H](C)CO)C(=O)c2cc(NC(=O)Nc3ccc(F)cc3)ccc2O1", "cytotoxicity call": "inactive"},
      {"smiles": "C[C@@H]1CN([C@@H](C)CO)C(=O)c2cccc(NC(=O)Nc3ccc(F)cc3)c2O[C@H]1CN(C)Cc1ccc(Oc2ccccc2)cc1", "cytotoxicity call": "inactive"},
      {"smiles": "COCCOC(=O)N1C(=O)[C@@]2(c3cc(C#CCCO)ccc31)[C@H](C(=O)NC[C@H](O)c1ccccc1)[C@H]1C(=O)O[C@H](c3ccccc3)[C@H](c3ccccc3)N1[C@@H]2c1ccccc1OCCO", "cytotoxicity call": "inactive"},
      {"smiles": "CCCCN1CNC(=S)NC1", "cytotoxicity call": "active"},
      {"smiles": "C[C@@H]1CN([C@H](C)CO)C(=O)c2cc(NC(=O)C3CCCCC3)ccc2O[C@@H](C)CCCCO[C@H]1CN(C)Cc1ccc(Cl)c(Cl)c1", "cytotoxicity call": "active"},
      {"smiles": "O=C(C[C@H]1CC[C@H](NS(=O)(=O)c2ccccc2)[C@@H](CO)O1)NCc1ccncn1", "cytotoxicity call": "inactive"},
      {"smiles": "COc1ccc(NC(=O)[C@H]2[C@@H](c3ccc(C)cc3)CC(=O)N2C(=O)OCc2ccccc2)c2ncccc12", "cytotoxicity call": "active"}
    ]}
  ]
}
